The campaign covered roughly 52,000 compounds. About 4,300 (8.3%) were called active. Cut-off read from the data, not from the text of the source: active = survival mostly below about 52% (no sharp cut-off); inactive = mostly above about 56%. The entries come from a sample that favours actives as a whole.

The values below come from PubChem BioAssay AID463173 (ICCB-Longwood Screening Facility, Harvard Medical School, 2010).

The assay concerns DeltatarO mutant. The assay can be described thus: growth inhibition of S. aureus wild type versus tarO mutant, primary screen, teichoic acid synthesis inhibitors, RN4220, OD600 (AID 463173). The note with it: OD600, 18 h, hits give low values, screened at 18.75 µg/mL (by protocol).
Turning to `Nc1nonc1-c1nc2ccccc2n1CC(=O)Nc1ccc(F)cc1`, the survival was 169% (inactive).
On to `Cn1nc(-c2ccc(OCC(=O)Nc3ccccc3)cc2)c2ccccc2c1=O`, for which the survival was 47% (inactive).
Consider `O=C(Nc1cccc(-c2nc3cccnc3s2)c1)c1cccc(Br)c1`, for which the survival is 32% (active).
For the compound `Cc1c(C(=O)NCc2cccc(Cl)c2)sc2ncnc(N(C)C3CCCCC3)c12`, the survival is 101% (inactive).
Consider `O=C(Cn1ccn(-c2ccc(F)cc2)c(=O)c1=O)Nc1ccc(F)cc1`, for which the survival is 60% (inactive).
As for `CCCc1nnc(NC(=O)c2cc(=O)c3cc(Cl)ccc3o2)s1`, the survival was 43% (active).
As for `COc1cccc(CNC(=O)c2ccc3c(c2)N(Cc2ccc(F)cc2Cl)C(=O)c2ccccc2S3)c1`, the survival is 25% (active).
In the case of `Cc1cccc(C(=O)NCC(=O)OCc2cc(=O)n3nc(CC(C)C)sc3n2)c1` it was 105% (inactive).
As for `CCOc1ccc(-c2cc(C(=O)NCc3ccc(C)cc3)c3ccccc3n2)cc1`, the survival is 87% (inactive).
`Cc1ccc(C)c(N2CCN(c3ncnc4onc(C)c34)CC2)c1`: the survival is 90% (inactive).
As to `Cc1ccc(-c2nnn(CC(=O)NC(C)C)n2)cc1`, the survival is 83% (inactive).
On to `CCOC(=O)c1ccc(NC(=O)Nc2cc3c(cc2N2CCCCC2)n(CC)c(=O)n3CC)cc1`, for which the survival was 57% (active).
For `COc1ccc2c(c1)cc1c(=O)n(CC(=O)NC(C)C)nc(C)n12`, the survival is 78% (inactive).
Regarding `O=C(CCC1N=C2c3ccccc3N=C(SCc3ccccc3F)N2C1=O)NCc1ccc(F)cc1` (stereo unspecified), the survival is 69% (inactive).
On to `CCOC(=O)c1cccc(NC(=O)Cn2cnc3nc4c(cc3c2=O)CCCC4)c1`, for which the survival was 94% (inactive).
For the compound `O=S(=O)(NCCS(=O)(=O)N1CCN(c2ccccc2)CC1)c1ccccc1`, the survival is 81% (inactive).
On to `COC(=O)C1C(=O)NC(S)=C(C#N)C1c1ccccc1Cl` (stereo unspecified), for which the survival is 89% (inactive).
In the case of `Cc1cc2c(cc1NC(=O)c1ccc(C(C)(C)C)cc1)n(C)c(=O)c(=O)n2C`, the survival is 84% (inactive).
Consider `Cc1ccc(Cl)cc1N1CCN(C(c2ccc(F)cc2)c2nnc(-c3ccccc3)o2)CC1` (stereo unspecified), for which the survival is 55% (inactive).
Regarding `O=C(NCCc1ccc(Cl)cc1)c1ccco1`, the survival is 98% (inactive).
For the compound `Cc1ccccc1CN1CCc2nc(N3CCN(c4ccccn4)CC3)ncc2C1`, the survival is 94% (inactive).
For `COc1ccc(-c2cc(C(F)(F)F)nc(S(=O)(=O)CCCC(=O)Nc3ccccc3C(F)(F)F)n2)cc1OC`, the survival was 70% (inactive).
Consider `Cc1cc(C)c2c(=O)cc(C(=O)Nc3nc4ccc(F)cc4s3)oc2c1`, for which the survival was 61% (inactive).
The value for `CSc1ccc(CCNC(=O)c2csc3c2CCCCC3)cc1` was 63% (inactive); that for `CC(C)(C)c1ccc(CN(Cc2ccco2)Cc2nnnn2C2CCCCC2)cc1` was 105% (inactive); that for `Fc1ccc(Nc2ncnc3c2nc2n3CCCC2)cc1` was 74% (inactive).
`CCN1C(C(=O)c2ccccc2)=C(OC(=O)c2ccc(OC)cc2)c2ccccc2S1(=O)=O`: the survival is 46% (active).
For the compound `CCOC(=O)c1cc(-c2ccc(F)cc2)n(CCC(=O)Nc2nc3cc(C)c(C)cc3s2)c1C`, the survival is 85% (inactive).
Consider `CCn1c2c(c(=O)n3ncc(C(=O)Nc4ccc(C(=O)OC)cc4)c13)CN(Cc1ccc(OC)cc1)CC2`, for which the survival is 81% (inactive).
The value for `Cc1ccc2nc(Nc3ccc(Br)cc3)nc(-c3ccccc3)c2c1` was 35% (active); that for `Cc1ccc(OCCn2c(CCNC(=O)C3CCCCC3)nc3ccccc32)cc1` was 61% (inactive).
Regarding `COc1ccccc1CNC(=O)CCC1N=C2c3ccccc3N=C(SCc3cccc(Cl)c3)N2C1=O` (stereo unspecified), the survival was 49% (inactive).
For the compound `CCOC(=O)c1c(NC(=O)c2ccc(S(=O)(=O)N(CC)CC)cc2)sc2c1CCCCC2`, the survival is 72% (inactive).
As to `Cc1ccc(NC(=O)N2CCN(c3cc(-c4noc(C)n4)ccc3C)CC2)c(C)c1`, the survival is 88% (inactive).
As for `Cc1ccc(-c2csc(NC3OC(=O)c4c#cccc43)n2)cc1` (stereo unspecified), the survival was 94% (inactive).
The value for `COc1ccc(C(=O)Nc2ccccc2C(=O)Nc2ccccn2)cc1` was 94% (inactive); that for `COc1ccc(-c2nc3c(C#N)c[nH]n3c2NC2CCCC2)cc1` was 56% (inactive).
For the compound `COc1ccc(Cl)cc1NC(=O)NCCc1c(C)nn(C)c1C`, the survival is -1% (active).
In the case of `O=C1C2C3C=CC(C3)C2C(=O)N1c1ccc(Cl)cc1` (stereo unspecified) it was 70% (inactive); in that of `Cc1c(Cl)cccc1NC(=O)Nc1nnc(N2CCCCCC2)s1`, 84% (inactive); in that of `COc1ccc(-c2nc3c(C#N)c[nH]n3c2NC2CCCC2)c(OC)c1`, 65% (inactive).
With `COC(=O)c1ccccc1NS(=O)(=O)c1cc2c3c(c1)CC(=O)N3CCC2`, the survival was 46% (active).
Consider `Cc1ccc(OCC(=O)Nc2nnc(SCc3cc(=O)n4cccc(C)c4n3)s2)cc1`, for which the survival is 76% (inactive).
Regarding `COc1ccc(NC(=O)c2c(NCc3cccc(F)c3)sc3c2CCCC3)c(OC)c1`, the survival is 69% (inactive).
In the case of `Cc1c(Cl)cccc1N1C(N)=C(C#N)C(c2cc(CN3CCOCC3)cs2)C2=C1CCCC2=O` (stereo unspecified), the survival is 128% (inactive).
In the case of `Cc1cc(F)ccc1NC(=O)c1sc2nc(-c3cccs3)ccc2c1N` it was 45% (active); in that of `Cc1cccc2nc(-c3cccc(NS(=O)(=O)c4ccccc4)c3)cn12`, 35% (active); in that of `CCc1cccc(NC(=O)COc2cc(=O)n(CC)c3ccccc23)c1`, 115% (inactive).
As for `COc1ccc(CNC(=O)c2cnn(-c3ccc(F)cc3)c2-n2cccc2)cc1`, the survival was 89% (inactive).
In the case of `CC1(C)CC(=O)C=C(NCC(O)c2ccccc2)C1` (stereo unspecified), the survival was 102% (inactive).
Regarding `Cc1ccc(NC(=O)CCn2cnc3onc(-c4ccc(F)cc4)c3c2=O)c(Br)c1`, the survival is 102% (inactive).
On to `COc1cccc(CN(C(=O)c2oc3ccccc3c2C)C2CCS(=O)(=O)C2)c1` (stereo unspecified), for which the survival is 69% (inactive).
For the compound `COc1ccc(C)cc1NC(=O)N1CCN(c2cc(-c3noc(C)n3)ccc2C)CC1`, the survival is 88% (inactive).
As for `COc1ccccc1NC(=O)CSc1oc(-c2ccc(F)cc2)nc1S(=O)(=O)c1ccc(Br)cc1`, the survival was 49% (active).
Turning to `CC(=O)N1CCCc2cc(S(=O)(=O)N3CCC(N(C)C(C)C)CC3)ccc21`, the survival was 94% (inactive).
Consider `Cc1ccc(S(=O)(=O)N(CC(=O)Nc2ccc(Cl)cc2Cl)c2ccccc2C)cc1`, for which the survival is 106% (inactive).
